High-throughput results from PubChem BioAssay.
hgDAF-12 ag: agonists of H. glycines DAF-12 nuclear receptor; HEK293 GAL4-hgDAF12 UAS-luciferase reporter, agonist luminescence; normalized to butyrate control; 370,000 tested, 1.8% active; activation, % at 6.8 µM;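 active = activation above a cutoff set at the mean of all screened compounds plus 3 SD, cut at about 10% in these data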
DAX1 inh-1: NR0B1 (DAX1) inhibition; P51843; HEK293 Gal4-DAX1 luciferase reporter, luminescence; inhibition, % at 6.75 µM; 340,000 tested, 0.99% active; AID 504766;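 active = inhibition above the mean over all tested compounds plus 3 SD, cut at about 4.2% in these data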;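 also: inhibition shows as a rise in luminescence from relieved DAX1 repression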
Target sequence (P51843 207-470 limits assumed): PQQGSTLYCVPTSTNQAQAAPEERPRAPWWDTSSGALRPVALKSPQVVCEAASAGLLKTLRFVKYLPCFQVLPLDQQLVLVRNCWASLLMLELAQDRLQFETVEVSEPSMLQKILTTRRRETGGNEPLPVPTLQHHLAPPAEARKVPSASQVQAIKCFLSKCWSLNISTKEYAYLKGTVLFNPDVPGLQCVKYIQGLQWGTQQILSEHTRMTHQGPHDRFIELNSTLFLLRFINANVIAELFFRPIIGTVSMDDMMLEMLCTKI
PolyA inhibitor: blocks polyadenylation in yeast reporter cells; S. cerevisiae SKY197-pL101 polyadenylation reporter, beta-gal luminescence; efflux-impaired pdr1/pdr3 knockout yeast; score 100 = 6 SD above DMSO; activity score, % at 12 µM; 300,000 tested, 0.02% active;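 active = lowest replicate activity score at least 50, where 100 means six control SD above control mean; inconclusive = lowest score under 50 but half or more replicates reach 50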;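 also: yeast exposed to compound for 9 h at 30 °C; higher score means more reporter readthrough which indicates perturbed polyadenylation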
hcDAF-12 act: activates DAF-12 receptor from parasite H. contortus | HEK293 hcDAF-12 lit1-tk-luc reporter, luminescence; 0% DMSO, 100% Δ7-dafachronic acid | activation, % at 6.8 µM | 370,000 tested, 1.4% active | AID 652067;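 active = activation above the mean of all tested compounds plus 3 SD, cut at about 5.5% in these data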
DAX1 inh-2: DAX1 (NR0B1) inhibition, primary screen | inhibition, % at 6.8 µM | AID 652010 | 370,000 tested, 1.1% active | HEK293T StAR-luciferase reporter, SF-1/DAX-1 repression relief;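 active = inhibition above the mean over all tested compounds plus 3 SD, cut at about 3.6% in these data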;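 also: higher inhibition means more luminescence from relief of DAX-1 repression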
ssDAF12 agonist: S. stercoralis DAF-12 activation, primary screen. AID 652126. activation, % at 6.8 µM. 370,000 tested, 1% active. HEK293 ssDAF-12/GRIP1 lit1-tk-luc reporter, luminescence; % of 3 µM dafachronic acid response;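 active = activation above the mean over all tested compounds plus 3 SD, cut at about 0.9% in these data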
Large screens that a line does not name were inactive. Most compounds without a hit are left out; they make up all but 4.1% or so of the library.

Cc1ccc(-n2c(Cn3ncc4ccccc4c3=O)n[nH]c2=S)cc1	ssDAF12 agonist 1.3
Cc1cc(C(=O)NNC(=O)c2sccc2C)c(C)o1	DAX1 inh-2 4.3
O=C(Nc1ccc([N+](=O)[O-])cc1)c1ccc(S(=O)(=O)N2CCCC2)cc1	none
Clc1cccc(/C(Cc2nc3ccccc3[nH]2)=N\Nc2ccccc2)c1	ssDAF12 agonist 1.0
Nn1c(SCC(=O)Nc2ccc(C(=O)O)cc2)nnc1-c1ccco1	none (no result: DAX1 inh-1, PolyA inhibitor)
Cc1nn(-c2ccccc2)c2sc(C(=O)N3CCN(C(c4ccccc4)c4ccc(Cl)cc4)CC3)cc12 (stereo not drawn)	none (no result: DAX1 inh-1, PolyA inhibitor)
CC1CCCCN1CCNC(=O)CC1Oc2ccccc2NC1=O (stereo not drawn)	DAX1 inh-1 4.6, ssDAF12 agonist 3.2
O=C(Nc1ccc2c(c1)OCCO2)c1cccc(C(=O)Nc2ccc3c(c2)OCCO3)c1	none
COc1ccc(OC)c(CN2C(=O)c3ccccc3C2c2nnnn2C(C)C)c1 (stereo not drawn)	none (no result: DAX1 inh-1, PolyA inhibitor)
O=C(CN1CCN(c2ccccc2)CC1)Nc1scc2c1c(=O)oc1ccccc12	DAX1 inh-1 4.7
O=C(O)c1ccn(CSc2cc(Cl)ccc2Cl)n1	none (no result: PolyA inhibitor)
COC(=O)c1c(NC(=O)CCS(=O)(=O)c2ccccc2)sc2c1CCN(C)C2	none
Cc1cccc(-n2nc(C)c3c(C(=O)O)cc(-c4cccs4)nc32)c1	DAX1 inh-1 4.6
CCOc1ccc(-n2c(COc3ccc(Cl)cc3)nnc2SCC(=O)Nc2ccc(OCc3ccccc3)cc2)cc1	none (no result: DAX1 inh-1, PolyA inhibitor)
Cc1nc(Nc2ccc3c(c2)OCO3)c2oc3ccccc3c2n1	none
O=C(NCCCNC1CCCCC1)c1ccc(/C=N/O)nc1	ssDAF12 agonist 1.5
CCN1CCN(CC(=O)N/N=C/c2ccc(F)cc2F)CC1	ssDAF12 agonist 1.1
O=c1c2c3c(sc2nc2n1CCCCC2)CCC3	none
CN(C)CCN1C(=O)C(=O)/C(=C(/O)c2ccc3c(c2)OCCO3)C1c1ccccn1 (stereo not drawn)	DAX1 inh-1 5.2
Cc1sc2ncn(CC(=O)NCCCC(=O)N3CCC(C(N)=O)CC3)c(=O)c2c1C	none
C[C@H](CO)N1C[C@H](C)[C@@H](CN(C)C(=O)Nc2cccc(F)c2)OCc2cn(nn2)CCCC1=O	none (no result: DAX1 inh-1, PolyA inhibitor)
Cc1nc2ccc(NC(=O)c3c(Cl)cccc3Cl)cc2c(=O)[nH]1	none (no result: DAX1 inh-1, PolyA inhibitor)
Cc1ccccc1NC(=O)CN1C(=O)CCSc2ccccc21	none (no result: DAX1 inh-1, PolyA inhibitor)
COc1ccc([C@H]2OC(=O)C[C@H]2C(=O)N2CCCCC2)cc1OC	none (no result: DAX1 inh-1, PolyA inhibitor)
CC(C)=CCOc1c2ccoc2cc2oc(=O)ccc12	PolyA inhibitor 54
Cc1nc(N2CCN(c3ccccn3)CC2)c2c(C)c(C(=O)Nc3ccc(F)cc3F)sc2n1	none
COc1cccc(/C=C2/Sc3ccc(C(=O)NCCCN4CCCC4)cc3NC2=O)c1	DAX1 inh-2 3.7
O=C(c1ccc(Br)s1)N1CCc2ccccc2C1	DAX1 inh-2 3.9
Cc1cc2nc(-c3ccc(F)cc3)c(Cc3cccc(Cl)c3)n2c(C)c1Br	hcDAF-12 act 5.6, ssDAF12 agonist 1.5 (no result: DAX1 inh-1, PolyA inhibitor)
CCCn1c(/N=C/c2ccc3c(c2)OCO3)nc2ccccc21	none
COc1cccc(-c2cnc3cccnn23)c1	hgDAF-12 ag 12 (no result: DAX1 inh-1, PolyA inhibitor)
CCSc1n[nH]c(=O)n1C	none (no result: DAX1 inh-1, PolyA inhibitor)
Cc1sc2ncnc(NC(C)C(=O)O)c2c1C (stereo not drawn)	DAX1 inh-1 5.3
COC(=O)C[C@@H]1CC[C@H]2[C@H](COc3ccc(NC(=O)Nc4ccc(Cl)cc4)cc3C(=O)N2C)O1	none (no result: DAX1 inh-1, PolyA inhibitor)
Nn1c(SCc2cccc(F)c2)nnc1-c1cccnc1	DAX1 inh-1 5.7, ssDAF12 agonist 1.1
COc1ccccc1N1CCN(/N=C/C(Cl)=C/c2ccccc2)CC1	DAX1 inh-1 5.0
O=S(=O)(Nc1ccc(-c2nc3cccnc3s2)cc1)c1cccs1	none
CC(C)c1nnc(NC(=O)c2sc3ccccc3c2Cl)s1	hcDAF-12 act 5.9
COC(=O)[C@]12C[C@H](CC(=O)NCCCCc3ccccc3)C(=O)N(Cc3ccc4c(c3)OCO4)C1=C[C@H](C(C)C)O[C@@H]2C1CC1	none (no result: DAX1 inh-1, PolyA inhibitor)
CCOC(=O)C1=C(C(=O)OCC)C2N(Cc3ccc(C#N)cc3)c3ccccc3[C@@]23C[C@@H](C(=O)OC)N(S(=O)(=O)c2c(C)noc2C)C3=N1 (stereo partly drawn)	none (no result: DAX1 inh-1, PolyA inhibitor)
Cc1ccc(-n2c(COc3cccc(C)c3)n[nH]c2=S)cc1	DAX1 inh-1 4.8
COC(=O)c1ccccc1NC(=O)C12CCC(C)(C(=O)O1)C2(C)C (stereo not drawn)	ssDAF12 agonist 1.9
CCOc1ccc(NC(=O)C(c2ccccn2)N(C(=O)CCl)c2ccc(OC)cc2)cc1 (stereo not drawn)	hgDAF-12 ag 11, hcDAF-12 act 10, ssDAF12 agonist 2.4
CC1CCCCC12NC(=O)N(CC(=O)N1CCN(S(=O)(=O)Cc3ccccc3)CC1)C2=O (stereo not drawn)	none (no result: PolyA inhibitor)
Cc1ccc(N(CC(=O)NCC2CCCO2)C(=O)Cn2nnc(-c3cccs3)n2)cc1 (stereo not drawn)	hgDAF-12 ag 12, hcDAF-12 act 5.6, ssDAF12 agonist 1.1
CC(=O)Nc1ccc(/C(C)=N/NC(=O)c2ccncc2)cc1	none
COc1cc(CO)ccc1OCc1ccc(Cl)nc1	hgDAF-12 ag 11, ssDAF12 agonist 1.3
Cc1cc(C)n(C(=O)Cn2nc(C)c(Cl)c2C)n1	DAX1 inh-1 4.5
Cc1ccc(C(=O)Oc2ccc(/C=C3\C(=N)N4N=C(N5CCOCC5)SC4=NC3=O)cc2)cc1	hgDAF-12 ag 12
O=C(Nc1ccc([N+](=O)[O-])cc1)N1CCc2ccccc2C1	none
CCOC(=O)C1=NOC(C(C)=O)(C(=O)Nc2cc(C)cc(C)c2)C1 (stereo not drawn)	none (no result: DAX1 inh-1, PolyA inhibitor)
CCN(CC(=O)NCc1ccc(F)cc1)C(=O)c1oc2ccccc2c1C	none
O=S1(=O)c2ccc(Br)cc2OC[C@@H](c2ccccc2)N1Cc1cn(CCC2OCCCO2)nn1	none (no result: DAX1 inh-1, PolyA inhibitor)
CCOC(=O)C1=CCN(S(=O)(=O)c2ccc(Br)cc2)C1c1cccc(Cl)c1 (stereo not drawn)	none (no result: DAX1 inh-1, PolyA inhibitor)
COc1cc(/C=C2/C(=O)N(c3ccccc3)N=C2C)ccc1OS(=O)(=O)c1ccccc1	none (no result: hgDAF-12 ag, DAX1 inh-1, hcDAF-12 act, DAX1 inh-2, ssDAF12 agonist)
O=c1[nH]n(-c2ccccc2)c(=O)c(Cl)c1Cl	none (no result: hgDAF-12 ag, hcDAF-12 act, DAX1 inh-2, ssDAF12 agonist)
CCc1sc(C(=O)Nc2ccc(N3CCOCC3)cc2)cc1C	none (no result: PolyA inhibitor)
CCOC1=C2CN(S(=O)(=O)c3ccc(C)cc3)[C@@H](c3ccc(CC)cc3)C[C@H]2[C@H]2C(=O)N(c3ccccc3)C(=O)[C@H]2C1	none (no result: DAX1 inh-1, PolyA inhibitor)
Cc1ccc(C(=O)Nc2nc(C)c(C(=O)N(C)C)s2)o1	DAX1 inh-2 4.4
CCOC(=O)c1ccccc1NC(=O)COC(=O)c1cc([N+](=O)[O-])ccc1N1CCOCC1	none
